# A number with no mark means an inactive call. No rule for the calls is given here.
# Biological target: Pantothenate synthetase (Mycobacterium tuberculosis (strain ATCC 25618 / H37Rv)) (UniProt P9WIL5)
# Test: Coupled enzyme confirmation of inhibitors against recombinant Mtb PanC (AID 375);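 also: 0% = full reaction with vehicle and 100% = no enzyme background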
# Conditions: coupled enzyme assay; at 10 µM, hits give high values
# Sequence of Pantothenate synthetase (Mycobacterium tuberculosis (strain ATCC 25618 / H37Rv)) (P9WIL5 whole entry, looked up): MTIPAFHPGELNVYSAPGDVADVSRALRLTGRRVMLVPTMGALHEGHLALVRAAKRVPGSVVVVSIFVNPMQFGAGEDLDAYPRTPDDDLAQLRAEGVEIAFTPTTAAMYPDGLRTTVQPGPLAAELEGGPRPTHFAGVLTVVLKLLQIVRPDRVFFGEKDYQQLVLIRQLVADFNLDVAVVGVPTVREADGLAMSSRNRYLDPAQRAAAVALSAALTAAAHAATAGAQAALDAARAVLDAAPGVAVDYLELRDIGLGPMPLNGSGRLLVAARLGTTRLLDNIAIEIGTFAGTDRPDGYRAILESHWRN
row,SMILES,inhibition
1,O=C(NCc1cccnc1)c1ccc2c(c1)OCO2,0%
2,COc1ccc(C(=O)N2CCN(C(=O)c3ccco3)CC2)cc1OC,4%
3,COc1cccc(-c2nnc(NC(C)=O)o2)c1,0%
4,CN1CCN(CC(=O)N2c3ccccc3C(C)(c3ccccc3)CC2(C)C)CC1 (stereo not given),0%
5,CCCCC(CC)C(=O)Nc1ccccc1C#N (stereo not given),0%
6,Cc1cc2c(cc1C)-c1nnnn1C(C)(C)C2,4%
7,COCCn1c(SCc2csc(-c3ccccc3)n2)nc2ccccc21,5%
8,Cc1ccc(-c2nnc3c4ccccc4c(C)nn23)cc1S(=O)(=O)N1CCN(C)CC1,1%
9,COc1ccc(-c2cn3cc(C)ccc3n2)cc1OC,8%
10,O=C(CNc1ccc(Oc2ccccc2)cc1)N1CCOCC1,0%
11,COc1ccc(CNc2nc3nc(C)cc(C)n3n2)cc1OC,1%
12,Cc1ccc(CNC(=O)C2CC(=O)OC23CCCC3)c(C)c1 (stereo not given),0%
13,Cc1cc(C(=O)NCCN2CCCCC2C)n(-c2ccccc2)n1 (stereo not given),0%
14,O=C(CCN1CCOCC1)Nc1cccc(Br)c1,10%
15,COc1cccc2cc(C(=O)Nc3cccnc3N3CCOCC3)c(=O)oc12,0%
16,CCN(CC(=O)O)S(=O)(=O)c1cc(Cl)ccc1Cl,0%
17,O=C(c1cnc2sccn2c1=O)N1CCc2ccccc2C1,0%
18,CC(C)(C)C(=O)CCN1C(=O)C2(OCCO2)c2ccccc21,0%
19,NC(=O)c1c(-c2ccccc2)oc2ccc(O)cc12,0%
20,COc1ccc(C2C(C(C)=O)=C(C)N=c3s/c(=C/c4ccc5c(c4)OCO5)c(=O)n32)cc1 (stereo not given),0%

row,SMILES,inhibition
1,Cn1nnnc1SCC(=O)N1CCN(c2cccc(Cl)c2)CC1,2%
2,O=C(CS(=O)(=O)Cc1ccccc1)Nc1nc2ccccc2s1,0%
3,CCC(c1nnnn1C(C)(C)C)N1CCN(C2CCCC2)CC1 (stereo not given),4%
4,O=C(CSc1nc(-c2ccccc2)cs1)NC(=O)NCc1ccco1,0%
5,CCOc1ccccc1C(=O)NCc1ccc2c(c1)OCO2,4%
6,c1cn2cc(CSC3CCCCC3)nc2s1,2%
7,O=C(NCc1cccs1)c1cc2c(s1)-c1ccccc1OC2,0%
8,Cc1cnnc2c1-c1nonc1CC2,4%
9,CC(=O)Nc1ccc(NS(=O)(=O)C(F)(F)F)cc1,0%
10,CCNc1nc(NCC)n2c(SCc3nc4ccccc4c(=O)[nH]3)nnc2n1,1%
11,CSc1nc2ccc(S(=O)(=O)N3CCOCC3)cc2s1,4%
12,CCc1ccccc1N1C(=O)C2CC(C)=C(C)CC2C1=O (stereo not given),0%
13,O=C1C(Cl)=C(N2CCCCC2)C(=O)N1c1ccccc1Cl,7%
14,CN(C)c1ccc(NC(=O)Cn2cc3c(n2)CCCC3)cc1,0%
15,Cn1c(=O)c2[nH]cnc2n(C)c1=O,1%
16,COC(=O)c1ccc(NC(=O)C(C)N2C(=O)c3ccccc3C2=O)cc1 (stereo not given),8%
17,COc1ccccc1NC(=O)C1CC(=O)N(c2ccc(F)cc2)C1 (stereo not given),0%
18,CCCC(=O)Nc1ccccc1-c1nnn(CC(=O)Nc2ccc(OC)cc2)n1,0%
19,CCOc1cc2[nH]c(=O)n(CCCCC(=O)NCc3ccco3)c(=O)c2cc1OCC,6%
20,C=CCn1c(SCc2cccc(C#N)c2)nnc1-c1ccccc1O,0%
